PrPC TRFRET = inhibitors of human cell surface prion protein PrPC, primary screen, cell-based, TR-FRET. Major prion protein (Homo sapiens), P04156. TR-FRET read-out. inhibition, % at 13.8 µM. 0.43% of 370,000 active; in the data active = inhibition above about 24%; also: 0% = median of the test wells and 100% = reference compound wells
Vc quorum ag-1 = inducers of Vibrio cholerae quorum light production without autoinducers, primary screen, BH1578 luxS cqsA deficient, single point; V. cholerae BH1578 lux reporter, luminescence, 6 h; activation, % at 18.7 µM; 0.16% of 350,000 active; in the data active = activation mostly above about 9.7%, no sharp cut-off
Yp Topo-I inh = Yersinia pestis topoisomerase I inhibitors, primary screen, biochemical, cleavage product accumulation, plate reader, single point; Y. pestis Topo-I cleavage product accumulation; activity, % at 10 µM; 0.064% of 360,000 active; in the data active = activity above about 50%, passing the limit was not always enough
CCHF vOTU inh-1 = CCHFV vOTU protease inhibitors, primary screen, biochemical, Pep-AMC substrate, fluorescence; AID 651958, 2012; Crimean-Congo hemorrhagic fever virus L polyprotein viral ovarian tumor (vOTU) protease …; 0.55% of 370,000 active; inhibition, % at 11.5 µM; also: 0% = vehicle wells with enzyme and 100% = no enzyme wells
Vc quorum ag-2 = V. cholerae lux activation without autoinducers – BH1578 luxS cqsA deficient, cherry-pick, plate reader, dose response; shares compounds with Vc quorum ag-1; V. cholerae BH1578 lux reporter, luminescence, 6 h; activation, % at 50 µM; 620 tested, under 10 active; call rule not given here
CCHF vOTU inh-2 = CCHFV vOTU protease inhibitors, confirmation, biochemical, Pep-AMC substrate, fluorescence | AID 686976, 2013 | inhibition, % at 11.5 µM | shares compounds with CCHF vOTU inh-1 | 17% of 1,900 active | Recombinant CCHFV vOTU
PrPC confirm = confirmation of inhibitors of cell surface human prion protein, confirmation, cell-based, TR-FRET; AID 743200, 2013; 65% of 1,500 active; cell surface PrPC level; inhibition, % at 13.8 µM; shares compounds with PrPC TRFRET; in the data active = inhibition above about 25%
LD9 tox = cytotoxicity in LD9 cells, cytotoxicity control for cell surface PrPc inhibitor project, cell-based, luminescence, high throughput. shares compounds with PrPC TRFRET. luminescence viability. 29% of 1,500 active. inhibition, % at 13.8 µM. AID 743201, 2013; in the data active = inhibition above about 9.5%
Active calls of the source: *; i = inactive; . = no result given. Only some compounds are listed: those with a hit (about 1.1% of all), similar ones and a draw of the others. Rule as the data show it, unless noted: active = inhibition above about 30%; inactive = the rest.

SMILES	PrPC TRFRET	Vc quorum ag-1	Yp Topo-I inh	CCHF vOTU inh-1	CCHF vOTU inh-2	others
CCOc1ccc(S(=O)(=O)Nc2cc(SCC(=O)O)c(O)c3ccccc23)cc1	-18.7	-1.7	-5.1	100.6*	76.9*
COc1ccc(-c2c(-c3ccccc3)c(C(=O)C(=O)NCCCN(C)C)n3ccc4cc(OC)c(OC)cc4c23)cc1OC	-1.9	-0.7	-6.7	32.6*	-3.6
Cc1ccn2c(=O)nc(SCc3cccc(C(F)(F)F)c3)nc2c1	17.6	2.6	17.1	7.6	.
CC1(C(=O)NCc2ccc(C(F)(F)F)cc2)CCN1Cc1c(F)cccc1F (stereo not drawn)	10.8	i	23.9	31.5*	4.5
Cc1ccc(S(=O)(=O)Nc2ccc(Nc3nccn4c(-c5cccc(OC(F)(F)F)c5)cnc34)cc2)cc1	14.2	-0.9	4.2	29.9*	-4.8
CC1=NN(c2ccc(C(=O)O)c(N)c2)C(=O)C1	2.1	i	6.5	82.8*	-13.5
CCN1CCN(c2ccc(S(=O)(=O)N3CCOCC3)cc2NC(=O)c2ccc(C(F)(F)F)cc2)CC1	-7.8	-2.3	24.0	34.5*	-11.9
COc1cc(Br)c(C(=O)c2nccc3cc(OC)c(OC)cc23)cc1OC	-14.2	1.7	5.4	111.0*	90.0*
COCCNC(=O)CN1CCN(C(c2ccccc2)c2ccccc2)CC1	-5.6	12.5	4.3	-14.1	.	Vc quorum ag-2=0.0
CC(C)[C@H](NC(=O)OC(C)(C)C)c1cc(C(=O)NCCc2c[nH]c3ccccc23)c(N)s1	4.6	.	.	10.1	.
COc1cc(NC(=O)Nc2cccc(Cl)c2)c(OC)cc1NC(=O)CN1CCCCC1	7.6	12.5	-28.8	4.9	.	Vc quorum ag-2=-0.2
O=C(CCCn1cnc([N+](=O)[O-])n1)Nc1ccc(Cl)c(Cl)c1	-11.5	-4.0	-1.6	-8.9	.
Cc1ccc(S(=O)(=O)/N=C(/Nc2nc(C)cs2)c2ccccc2)cc1	3.7	i	-2.1	37.9*	-8.7
COc1c2c(c3c(c1OC)c(=O)c1ccccc1n3C)OCO2	-4.9	i	15.9	22.0	.
O=C(COC(=O)C1CCC1)Nc1ccc(Oc2ccccc2)cc1	-2.5	1.8	5.8	2.4	.	Vc quorum ag-2=0.1
COc1c(C)cccc1C(=O)NC(=S)Nc1ccccc1N1CCCC1	-1.2	-0.3	9.5	50.5*	23.4
Cc1ccc(S(=O)(=O)NN=C(c2ccccc2)c2cccs2)cc1	12.0	i	8.7	32.2*	-2.6
COc1c(C)cccc1C(=O)NC(=S)Nc1cccc2nsnc12	-3.4	-0.2	8.4	0.4	.
C=CCn1c(O)c(C(CC)=Nc2ccc(N(C)C)cc2)c(=O)[nH]c1=O	1.6	i	14.0	38.2*	-20.7
COc1c2c(c(OC)c3c1c(=O)c1ccccc1n3C)OCO2	-6.6	i	-3.0	54.2*	-19.8
CC(C)(C)OC(=O)NCCCC[C@H](NC(=O)c1[nH]cnc1C(=O)Nc1ccccc1)C(=O)OC(C)(C)C	4.2	0.7	1.0	23.1	.
CCOC(=O)Cn1nc(C)n(-c2ccc(C(C)C)cc2)c1=O	1.5	14.3	5.7	-4.1	.	Vc quorum ag-2=0.1
COc1ccccc1N(C)S(=O)(=O)c1ccc(C(=O)NNC(=O)c2ccccc2O)cc1	9.2	i	-9.3	29.7*	-10.7
CC1(OC(=O)C2CCCC2)C(=O)C=C2C=C(c3ccsc3)N(C(CO)CO)C=C2C1=O (stereo not drawn)	-4.8	-2.1	-7.5	31.5*	-1.6
COc1ccc(CC(=O)Nc2ccc(C(C)=O)cc2)cc1	9.9	-0.7	5.4	1.0	.
SMILES	PrPC TRFRET	Vc quorum ag-1	Yp Topo-I inh	CCHF vOTU inh-1	CCHF vOTU inh-2	others
C=CCN1C(=O)c2ccc(C(=O)OCC(=O)Nc3ccccc3OC)cc2C1=O	-2.5	i	-1.7	31.6*	-22.9
COc1cc(C(=O)c2nccc3cc(OC)c(OC)cc23)c([N+](=O)[O-])cc1OC	-17.6	1.5	11.1	103.1*	72.3*
CN(C)CCN1C(=O)c2oc3ccc(Cl)cc3c(=O)c2C1c1cccc(Br)c1 (stereo not drawn)	4.0	-0.4	-3.7	-14.2	.
O=S(=O)(Nc1cc(Sc2cccc3cccnc23)c(O)c2ccccc12)c1ccccc1	12.9	.	.	40.3*	-2.7
COc1ccc(CN([C@H](CO)CC(C)C)S(=O)(=O)N(Cc2ccccc2)[C@H](CO)CC(C)C)cc1	18.2	-7.1	-2.1	33.7*	1.7
Cc1c(NC(=O)c2cc(-c3ccc(Cl)c(Cl)c3)on2)c(=O)n(-c2ccccc2)n1C	6.4	-5.6	-0.3	8.8	.
CCCCn1c(-c2sccc2C)n[nH]c1=S	2.2	i	6.4	-1.7	.
COc1cc(/C=N/n2c(C3CCCCC3)n[nH]c2=S)ccc1O	-1.2	i	0.9	31.3*	-15.6
Cc1cccc(-c2c(NC(=O)c3ccco3)oc3c(C)cccc3c2=O)c1	1.8	i	1.6	12.7	.
CC1(C)CC(C(CCN(Cc2ccccc2)C(=O)c2ccco2)c2ccc(F)cc2)CCO1 (stereo not drawn)	10.5	1.4	14.3	32.9*	-2.2
CCOC(=O)c1sc(NC(=O)Nc2cccc(Cl)c2)cc1C	21.5	-0.3	-25.6	30.4*	0.3
Cc1ccc(S(=O)(=O)Nc2ccc3ccccc3c2)cc1	13.3	i	-1.4	-3.3	.
Cc1ccc(NS(=O)(=O)c2cccc3cccnc23)c(Cl)c1	5.3	i	-5.5	37.1*	-3.6
CCc1ccc(C(=O)OCC(=O)NC2CCCC2)cc1	-10.0	.	8.0	-3.8	.	Vc quorum ag-2=i
COc1ccccc1N1CCN(c2ccc(S(=O)(=O)N3CCN(C)CC3)cn2)CC1	-5.7	i	-5.9	33.0*	-12.3
O=[N+]([O-])c1ccc(N2CCOCC2)c2c1no[n+]2[O-]	28.6*	34.8*	10.0	22.5	.	Vc quorum ag-2=1.1;PrPC confirm=44.7*;LD9 tox=98.3*
Cc1ccc(NC(=S)N(Cc2ccc(Br)cc2)Cc2ccc(C(=O)O)cc2)cc1C	4.2	-0.3	-2.8	31.1*	6.3
CN(C)CC(C)(C)CNC(=O)c1cc(=O)c2ccccc2o1	-13.1	12.5	-12.7	0.8	.	Vc quorum ag-2=0.0
O=C(COC(=O)c1cncc(Br)c1)NCCC1=CCCCC1	0.3	-6.7	3.3	-0.2	.

Assay outcomes from PubChem BioAssay.
